Only some compounds are listed: those with a hit (about 1.3% of all), similar ones and a draw of the others.
EPAC2 antagonist – EPAC2 (human) antagonism; Q8WZA2; EPAC2 GEF exchange of Rap1B-BODIPY-GDP, fluorescence; Potency, µM (titrated, usually from 114 µM), most hits filed as inhibitors; 360,000 tested, 0.18% active; AID 720708; further: nearly all actives have a fitted effect of over 45% in size
RGS4 inhibitor – human RGS4 inhibition; P49798; Transcreener GDP fluorescence polarization, RGS4-accelerated GTP hydrolysis; Potency, µM (titrated, usually from 114 µM), usual class: inhibitors; 390,000 tested, 0.039% active; further: nearly all actives have a fitted effect of over 75% in size
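MLSMR compounds (23 nl, pin-transferred) preincubated 10 min at room temperature with a 500nM (2x) first reagent, then RGS4 at 900nM (2x) plus Transcreener GDP mix added; fluorescence polarization (620/688 nm) read before and after 90 min at 30 °C.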
EPAC2 ag – agonists of human EPAC2 (RAPGEF4); Q8WZA2; EPAC2 activation, biochemical qHTS; response scale: 100% = 6.5 mM cAMP response; Potency, µM (series often up to 154 µM), actives largely listed as activators; 360,000 tested, 0.079% active; AID 720711; further: nearly all actives have a fitted effect of over 50% in size
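qHTS, titration series. 100 nM EPAC2 / 250 nM Rap1B-BODIPY-GDP / 50 uM GDP; RT; ex 480/em 540 nm, 5-min reads to 30 min. Norm. to 6.5 mM cAMP = activation.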
EPAC1 agonist – activates human EPAC1 exchange factor | O95398 | EPAC1 agonist qHTS, biochemical assay; response scale: 100% = response to 6.5 mM cAMP | Potency, µM (doses to about 154 µM), actives largely listed as activators | 360,000 tested, 0.073% active; further: nearly all actives have a fitted effect of over 60% in size
Target sequence (O95398 whole entry, looked up): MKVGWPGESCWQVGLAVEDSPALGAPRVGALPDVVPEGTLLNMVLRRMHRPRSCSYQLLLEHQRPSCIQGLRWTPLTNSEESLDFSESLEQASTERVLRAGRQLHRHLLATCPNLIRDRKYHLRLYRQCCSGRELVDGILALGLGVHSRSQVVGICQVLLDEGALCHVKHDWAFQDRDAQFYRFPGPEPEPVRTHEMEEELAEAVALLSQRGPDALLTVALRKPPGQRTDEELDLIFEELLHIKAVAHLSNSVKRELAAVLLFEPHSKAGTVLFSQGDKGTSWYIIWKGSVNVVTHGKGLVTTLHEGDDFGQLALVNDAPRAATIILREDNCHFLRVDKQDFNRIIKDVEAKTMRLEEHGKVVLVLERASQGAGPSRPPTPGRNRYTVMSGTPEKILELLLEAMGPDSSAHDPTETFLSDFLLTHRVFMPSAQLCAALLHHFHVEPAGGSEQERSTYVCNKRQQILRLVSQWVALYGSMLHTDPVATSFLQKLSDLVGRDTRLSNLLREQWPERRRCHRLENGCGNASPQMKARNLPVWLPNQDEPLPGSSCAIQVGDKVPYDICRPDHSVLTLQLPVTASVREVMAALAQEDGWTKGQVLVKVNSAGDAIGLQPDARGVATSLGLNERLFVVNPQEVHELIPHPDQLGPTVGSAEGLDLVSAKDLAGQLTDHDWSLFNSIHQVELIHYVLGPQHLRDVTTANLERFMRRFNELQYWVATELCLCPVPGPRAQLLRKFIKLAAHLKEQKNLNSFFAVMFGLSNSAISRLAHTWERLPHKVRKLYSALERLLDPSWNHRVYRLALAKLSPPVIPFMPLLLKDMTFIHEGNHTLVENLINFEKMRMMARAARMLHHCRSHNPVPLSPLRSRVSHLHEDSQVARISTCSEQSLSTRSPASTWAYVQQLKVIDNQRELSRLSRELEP
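Normalized to 6.5 mM cAMP, activity reflects EPAC1-catalysed release of BODIPY-GDP from Rap1B, followed kinetically over 30 min at 480 nm excitation, 540 nm emission. Reaction contained 100 nM EPAC1, 250 nM Rap1B-BODIPY-GDP, 50 uM GDP.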
EPAC1 antagonist – blocks human EPAC1 exchange factor | Potency, µM (doses to about 115 µM), hits mostly inhibitors | O95398 | EPAC1 GEF assay, Rap1b-BODIPY-GDP exchange fluorescence | AID 720709 | 360,000 tested, 0.14% active; further: nearly all actives have a fitted effect of over 50% in size
BRCA1 expr up – BRCA1 expression activation; MCF7-BRCA1-FFLuc reporter, luminescence, 48 h; response scale: scaled: vehicle 0%, 10 µM genistein 100%; Potency, µM (series often up to 46.1 µM), usual class: activators; 380,000 tested, 1.1% active; further: nearly all actives have a fitted effect of over 80% in size
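Cells: MCF7-BRCA1-FFLuc, 2000/well. Exposure: 48 h, 37 °C, 5% CO2. Read: luminescence, 15 min post-substrate. Controls: genistein 10 microM (maximal activation), DMSO (neutral).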
Hits are given with their value; [ ] = another dose, or the depositor's remark. The call rests on the fitted dose curve; in most records, active means well fitted curve in the direction sought with a large enough effect; inconclusive means small, poorly fitted or top-dose-only effect, or another doubt; inactive means no such curve, though single readings can be large; an effect the other way counts as inactive or inconclusive.

Screening COc1ccc(N/N=C(\C#N)C(=N)N2CCCCC2)cc1 returned EPAC2 antagonist inactive, RGS4 inhibitor inactive, EPAC2 ag inactive, EPAC1 agonist inactive, EPAC1 antagonist inactive and BRCA1 expr up 7.94µM.
For Cc1c(C(=N)C(C#N)C#N)c(=N)oc2c1ccc1ccccc12 the results were EPAC2 antagonist inactive, RGS4 inhibitor inactive, EPAC2 ag inactive, EPAC1 agonist inactive, EPAC1 antagonist inactive and BRCA1 expr up inactive.
CCN1/C(=C/C=C/c2oc3ccc(-c4ccccc4)cc3[n+]2CC)Oc2ccc(-c3ccccc3)cc21 was read as EPAC2 antagonist inactive, RGS4 inhibitor inconclusive, EPAC2 ag 63.1µM, EPAC1 agonist 39.8µM, EPAC1 antagonist inactive and BRCA1 expr up inactive.
`Cc1ccc(CNC(=O)c2ccc(C)s2)cc1` gave EPAC2 antagonist inactive, RGS4 inhibitor inactive, EPAC2 ag inactive, EPAC1 agonist inactive, EPAC1 antagonist inactive and BRCA1 expr up 13µM.
For O=C1C(=C(I)I)c2ccccc2-c2ccccc21 the results were EPAC2 antagonist inconclusive, RGS4 inhibitor inconclusive, EPAC2 ag inconclusive, EPAC1 agonist inactive, EPAC1 antagonist 25.1µM and BRCA1 expr up inactive.
CCc1cc(=O)oc2c(C)c(OCC(=O)Nc3ccc(S(=O)(=O)N(CC)CC)cc3)ccc12 was read as RGS4 inhibitor inactive.
For Cc1cc(/C=C2/C(=N)N3C(=NC2=O)SN=C3S(C)(=O)=O)c(C)n1-c1ccc(F)cc1 the results were EPAC2 antagonist inactive, RGS4 inhibitor inactive, EPAC2 ag inactive, EPAC1 agonist inactive, EPAC1 antagonist inactive and BRCA1 expr up 7.9µM.
C=C(C)CNC(=S)Nc1nc2c(cc1C(=O)OCC)CCCC2 was read as EPAC2 antagonist inactive, RGS4 inhibitor inactive, EPAC2 ag inactive, EPAC1 agonist inactive, EPAC1 antagonist inactive and BRCA1 expr up 7.1µM.
`O=C(CSc1ncccc1C(=O)O)c1ccc2ccccc2c1` gave EPAC2 antagonist inactive, RGS4 inhibitor inactive, EPAC2 ag inactive, EPAC1 agonist inactive, EPAC1 antagonist inactive and BRCA1 expr up inactive.
For CCn1cc(C(=O)OCC(=O)c2ccccc2)c(=O)c2ccc(C)nc21 the results were EPAC2 antagonist inactive, RGS4 inhibitor inactive, EPAC2 ag inactive, EPAC1 agonist inactive, EPAC1 antagonist inactive and BRCA1 expr up inactive.
`O=C(Nc1ccc(S(=O)(=O)N2CCCCC2)cc1)C1CC1` gave EPAC2 antagonist inactive, RGS4 inhibitor inactive, EPAC2 ag inactive, EPAC1 agonist inactive, EPAC1 antagonist inactive and BRCA1 expr up inactive.
For O=C1C2C3C=CC(CC3)C2C(=O)N1/N=C/c1c[nH]c2ccccc12 (configuration not stated) the results were EPAC2 antagonist inactive, RGS4 inhibitor inactive, EPAC2 ag inactive, EPAC1 agonist inactive, EPAC1 antagonist inactive and BRCA1 expr up 8.91µM.
Cc1cccc(NS(=O)(=O)c2ccc(C(=O)NCCCN3CCOCC3)cc2)c1C was read as EPAC2 antagonist inactive, RGS4 inhibitor inactive, EPAC2 ag inactive, EPAC1 agonist inactive, EPAC1 antagonist inactive and BRCA1 expr up inactive.
`N#C/C(=C\c1ccc(N2CCCCC2)o1)C(=O)Nc1cccc(Br)c1` gave EPAC2 antagonist inactive, RGS4 inhibitor inactive, EPAC2 ag inconclusive, EPAC1 agonist inconclusive, EPAC1 antagonist inactive and BRCA1 expr up 1µM.
`CCCCc1nc(SCCOC)c2c(=O)n(C)c(=O)n(C)c2n1` gave EPAC2 antagonist 17.8µM, RGS4 inhibitor inactive, EPAC2 ag inactive, EPAC1 agonist inactive, EPAC1 antagonist inactive and BRCA1 expr up inactive.
`O=C(Nc1ccccc1)c1ccc2nc(-c3ccco3)c(-c3ccco3)nc2c1` gave EPAC2 antagonist inactive, RGS4 inhibitor inconclusive, EPAC2 ag inactive, EPAC1 agonist inactive, EPAC1 antagonist inconclusive and BRCA1 expr up inactive.
Screening COc1ccc(OC)c(NC(=O)Cn2c(CCC(=O)O)ccc2-c2ccccc2)c1 returned EPAC2 antagonist inactive, RGS4 inhibitor inactive, EPAC2 ag inactive, EPAC1 agonist inactive, EPAC1 antagonist inactive and BRCA1 expr up inactive.
O=C(Nc1ccc2nc(-c3ccccc3)[nH]c2c1)c1cccs1 was read as EPAC2 antagonist inactive, RGS4 inhibitor inactive, EPAC2 ag inactive, EPAC1 agonist inactive, EPAC1 antagonist inactive and BRCA1 expr up 7.08µM.
CC(NC(=O)C(CC(=O)OC(C)(C)C)NC(=O)OC(C)(C)C)C(N)=O (configuration not stated) was read as EPAC2 antagonist inactive, RGS4 inhibitor inactive, EPAC2 ag inactive, EPAC1 agonist inactive, EPAC1 antagonist inactive and BRCA1 expr up inactive.
`CC(=O)Nc1ccc(-c2ccnc3c2CC(C(=O)Nc2ccc(Cl)c(C(F)(F)F)c2)O3)cc1` (configuration not stated) gave EPAC2 antagonist inactive, EPAC2 ag inactive, EPAC1 agonist inactive, EPAC1 antagonist inconclusive and BRCA1 expr up inactive.
`O=C(NCc1ccc(Cl)cc1)c1ccc(OCC2CCCO2)cc1` (configuration not stated) gave EPAC2 antagonist inactive, RGS4 inhibitor inactive, EPAC2 ag inactive, EPAC1 agonist inactive, EPAC1 antagonist inactive and BRCA1 expr up inactive.
For Cc1csc(SCc2nnc(-c3ccccc3Br)o2)n1 the results were EPAC2 antagonist inactive, RGS4 inhibitor inactive, EPAC2 ag inactive, EPAC1 agonist inactive, EPAC1 antagonist inactive and BRCA1 expr up inconclusive.
For COc1ccccc1N1N=C(C(=O)c2ccccc2)C2C(=O)N(c3ccc(Br)cc3)C(=O)C21 (configuration not stated) the results were EPAC2 antagonist 44.7µM, RGS4 inhibitor inactive, EPAC2 ag inactive, EPAC1 agonist inconclusive, EPAC1 antagonist inconclusive and BRCA1 expr up inactive.
O=C(CCN1C(=O)c2ccccc2C1=O)Nc1nc2ccccc2s1 was read as EPAC2 antagonist inactive, RGS4 inhibitor inactive, EPAC2 ag inactive, EPAC1 agonist inactive, EPAC1 antagonist inactive and BRCA1 expr up inactive.
`CC(C)OC(=O)c1ccc(NC(=O)C2C3CC4OC(=O)C2C4C3)cc1` (configuration not stated) gave EPAC2 antagonist inactive, RGS4 inhibitor inactive[11.4 µM], EPAC2 ag inactive, EPAC1 agonist inactive, EPAC1 antagonist inactive and BRCA1 expr up 7.08µM.
Screening O=C(Nc1ccc(F)cc1F)c1ccc2ncsc2c1 returned EPAC2 antagonist inactive, RGS4 inhibitor inactive, EPAC2 ag inactive, EPAC1 agonist inactive, EPAC1 antagonist inactive and BRCA1 expr up 5.01µM.
Screening Cc1cccc(N(C(=O)CCC(=O)Nc2ccccn2)C(C(=O)NC(C)C)c2ccc(O)cc2)c1 (configuration not stated) returned EPAC2 antagonist inactive, RGS4 inhibitor inactive, EPAC2 ag inactive, EPAC1 agonist inactive, EPAC1 antagonist inactive and BRCA1 expr up inactive.
For Cc1cnc(C(=O)Nc2ccc3c(c2)CCC3)cn1 the results were EPAC2 antagonist inactive, RGS4 inhibitor inactive, EPAC2 ag inactive, EPAC1 agonist inactive, EPAC1 antagonist inactive and BRCA1 expr up inconclusive.
`CC(C)NC[C@@H](O)COc1ccc(COCCOC(C)C)cc1` gave RGS4 inhibitor inactive.
Screening C=CCSc1nncn1/N=C/c1ccc(OC)cc1 returned EPAC2 antagonist inactive, RGS4 inhibitor inactive, EPAC2 ag inactive, EPAC1 agonist inactive, EPAC1 antagonist inactive and BRCA1 expr up 2.24µM.
For COc1ccccc1OCc1nc2ccccc2n1C the results were EPAC2 antagonist inactive, RGS4 inhibitor inactive, EPAC2 ag inactive, EPAC1 agonist inactive, EPAC1 antagonist inactive and BRCA1 expr up inconclusive.

Assay outcomes from PubChem BioAssay.
